Experimental findings from ChEMBL document CHEMBL3988442, “University of Dundee, Small-Polar-MMV Screening Library” (2021) are described below.

Experiment [1] has as its target T1, Aspartate--tRNA(Asp/Asn) ligase (Mycobacterium tuberculosis (strain ATCC 25618 / H37Rv)) (UniProt P9WFW3). Note: in the data most compounds retested in dose-response had high values.
T1 sequence (whole entry): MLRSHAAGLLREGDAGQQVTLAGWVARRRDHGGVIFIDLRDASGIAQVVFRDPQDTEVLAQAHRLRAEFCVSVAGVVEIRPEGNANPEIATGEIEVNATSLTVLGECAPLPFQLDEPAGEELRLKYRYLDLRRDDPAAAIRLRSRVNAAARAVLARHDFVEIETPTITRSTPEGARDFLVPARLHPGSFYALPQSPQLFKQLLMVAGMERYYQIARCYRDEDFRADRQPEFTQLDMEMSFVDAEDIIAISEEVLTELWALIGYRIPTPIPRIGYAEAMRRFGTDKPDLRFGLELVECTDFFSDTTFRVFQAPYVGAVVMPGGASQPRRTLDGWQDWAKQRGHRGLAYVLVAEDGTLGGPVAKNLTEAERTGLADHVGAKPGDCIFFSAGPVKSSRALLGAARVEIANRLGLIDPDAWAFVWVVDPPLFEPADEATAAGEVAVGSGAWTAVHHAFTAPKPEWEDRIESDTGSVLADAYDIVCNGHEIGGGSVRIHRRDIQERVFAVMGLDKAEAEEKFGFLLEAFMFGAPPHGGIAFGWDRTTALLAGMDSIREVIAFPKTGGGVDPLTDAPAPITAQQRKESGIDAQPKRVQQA
As to the kind of experiment: Assay for Asp RNA synthetase-1 from Mycobacterium tuberculosis. The class given is functional. Details: scale not given: direction of the effect not stated beside the values. Particulars: 30 µM.

Experiment [2] deals with Shiga toxin 2 (Escherichia coli O157:H7) (UniProt P09385+P09386). As to the kind of experiment: E. coli 0.157:H7 Shiga Toxin SOP - stx2 screening assay. Details: scale not given: direction of the effect not stated beside the values. The class given is functional. The note with it: 30 µM.

Regarding `COCCCN(CCOC)C(=O)Nc1ccccc1Br`, the Percent Effect in experiment [1] was -10.6%; in experiment [2], -6.69%.
In the case of `Cc1nc(CN2CCN(C(=O)c3sccc3C3CC3)CC2)cs1`, the Percent Effect was -4.27% in experiment [1] and 13.6% in experiment [2].
For `CC(C)(C(=O)NCC1CC1)c1ccccc1F`, the Percent Effect was -1.98% in experiment [1] and -2.97% in experiment [2].
Consider `COCC1CN(C(=O)c2ccoc2C)Cc2nccn2C1` (stereo not drawn), for which the Percent Effect is 4.54% in experiment [1] and -11.3% in experiment [2].
`CN(C)C(=O)N1C[C@@H]2CCCO[C@@H]2[C@H](N(C)Cc2ccco2)C1`: the Percent Effect in experiment [1] is -1.32%; in experiment [2], -18.8%.
For `Cc1ccn(-c2ccc(C(=O)N3CCCC(C(N)=O)C3)cc2)n1` (stereo not drawn), the Percent Effect in experiment [1] was -3.4%; in experiment [2], 8.96%.
The like results for `CCN(Cc1ccc2c(c1)OCCO2)C(=O)NCc1nc(C)cs1` were, in that order, -0.519% and 28.5%.
The like results for `CN(C)CC1CN(c2ccc(C#N)cn2)CCO1` (stereo not drawn) were, in that order, 0.899% and 22.4%.
The matching figures for `Cc1noc([C@H]2C[C@H]3OCC[C@H]3N(S(=O)(=O)C3CC3)C2)n1`: 0.456% and 19.9%.
On to `c1ncn(CC2CCCCN2Cc2csc(C3CCCC3)n2)n1` (stereo not drawn), for which the Percent Effect in experiment [1] is -7.74%; in experiment [2], -35.6%.
The like results for `CCc1ncc(CN(C)C(=O)Nc2cccnc2N2CCCC2)s1` were, in that order, 2.75% and -14.5%.
The like results for `CN(Cc1ccccn1)C1CC2(CCN(Cc3cccnc3)CC2)C1` were, in that order, -2.75% and -14.8%.
The matching figures for `COCCC(=O)Nc1ccnc(Oc2ccccc2)c1`: 13.9% and -27.8%.
As for `CC(CNC(=O)c1ccccc1Oc1cccnc1)N(C)C` (stereo not drawn), the Percent Effect is -2.89% in experiment [1] and -5.12% in experiment [2].
The like results for `Cc1ccc(S(=O)(=O)N2CSCC2C(=O)N(C)C2CC2)cc1Cl` (stereo not drawn) were, in that order, 3.03% and 19.2%.
The like results for `CSc1ccccc1CN1CCCn2nc(CNC(=O)N(C)C)cc2C1` were, in that order, 2.53% and -34.2%.
The matching figures for `CCn1cc(N)c(C(=O)NCc2cnn(C)c2)n1`: -1.99% and -25.8%.
Regarding `COC(=O)C(c1cc(F)ccc1F)N(C)C(=O)c1ccnc(C)n1` (stereo not drawn), the figures for the Percent Effect in experiment [1] and in experiment [2] were -0.393% and -2.56%, respectively.
The matching figures for `CCOc1ccccc1C(=O)NS(=O)(=O)c1ccc2c(c1)OCCCO2`: -0.534% and 19.9%.
Turning to `CO[C@@H]1CC[C@H]2[C@H]1OCCN2C(=O)COc1ccc(F)cc1`, the results for the Percent Effect in experiment [1] and in experiment [2] were -2.58% and -2.38%, respectively.
The like results for `O=C(CCO)N1CCOC2(CCCN(C(=O)c3ccco3)C2)C1` (stereo not drawn) were, in that order, -4.34% and -15.2%.
With `Cn1cccc1C(=O)N1CCC2(CC1)CN(c1cncnc1)C(=O)CO2`, the results for the Percent Effect in experiment [1] and in experiment [2] were -4.72% and -1.71%, respectively.
As for `Cc1nn(C)c(Cl)c1C1CCCN1C(=O)c1cc[nH]n1` (stereo not drawn), the Percent Effect in experiment [1] is 3.04%; in experiment [2] it was -8.07%.
For the compound `Cc1nn(C)cc1-c1cc(C(F)(F)F)c2c(C)nn(CC(=O)O)c2n1`, the Percent Effect worked out at 4.84% in experiment [1] and 34.1% in experiment [2].
The matching figures for `Cc1cccc(CN2C[C@@H]3CN(C(=O)[C@H]4CCCO4)C[C@@H]3C2=O)c1`: -6.69% and -9.8%.
With `O=C(NCC1CC1)[C@H]1C[C@@H]2CN(S(=O)(=O)Cc3ccccc3)C[C@H]1O2`, the Percent Effect is 4.1% in experiment [1] and -14.6% in experiment [2].
Consider `O=C(NCCc1nnc2n1CCC2)NC1(c2cccc(F)c2)CC1`, for which the Percent Effect is 3.98% in experiment [1] and -25% in experiment [2].
The like results for `O=C1CCC2(CCN(c3ncc(F)cn3)CC2)N1CCN1CCCC1` were, in that order, 1.53% and -1.87%.
The matching figures for `Cc1ccccc1-c1noc(CN2CCn3c(nnc3C3CC3)C2)n1`: -0.7% and -48.8%.
On to `NC(=O)CN1CCC(NC(=O)c2ccn(-c3cccc(F)c3)n2)CC1`, for which the Percent Effect in experiment [1] is 2.51%; in experiment [2] it was -20%.
The matching figures for `CCc1ccc(C(=O)O)cc1S(=O)(=O)Nc1ccc(F)c(C#N)c1`: 4.35% and -1.93%.
The like results for `c1cc2n(n1)CC(CNCc1ccc(OCC3CC3)nc1)CN2` (stereo not drawn) were, in that order, 0.395% and -66.4%.
For the compound `N#CCCN(C(=O)CN1CCCC1C1CCCCC1)c1ccccc1` (stereo not drawn), the values for the Percent Effect in experiment [1] and in experiment [2] were 8.01% and -20.8%, respectively.
Take `COc1c(CNCc2ccc(CN(C)C)cc2)c(C)nn1C`: the Percent Effect was 2.29% in experiment [1] and -30.1% in experiment [2].
With `NC(=O)N1CCC2(CC1)CN(c1ccsc1)C(=O)CO2`, the Percent Effect in experiment [1] is 1.31%; in experiment [2], -21.1%.
Consider `COc1ncccc1NC(=O)C1CCN(S(C)(=O)=O)CC1`, for which the results for the Percent Effect in experiment [1] and in experiment [2] were -1.61% and -91.6%, respectively.
For the compound `COCc1cccc(CNCc2c(C)nn(C)c2N(C)C)c1`, the Percent Effect in experiment [1] was found to be 6.21%; in experiment [2], 1.1%.
The matching figures for `Cn1c(CNc2c(F)cccc2-n2cccn2)cc(=O)n(C)c1=O`: -0.864% and 0.236%.
The matching figures for `O=C(NCCN1CCCCC1)c1ccoc1`: 2.52% and -21.3%.
The like results for `c1cnc(NCc2noc3c2CN(C2CCOCC2)CC3)nc1` were, in that order, 2.79% and -7.78%.
For `CCn1ccnc1CN1CCN(CCOc2cccc(C#N)c2)CC1`, the figures for the Percent Effect in experiment [1] and in experiment [2] were -0.322% and -9.38%, respectively.
The like results for `CCc1nc(C2CCCN2Cc2nccn2Cc2ccccc2)no1` (stereo not drawn) were, in that order, -2.22% and 12.2%.
The matching figures for `Cc1ccc(C(=O)NCCCNS(C)(=O)=O)c(=O)[nH]1`: -3.45% and -17.7%.
As for `O=C(C1=CCCC1)N1C[C@H](Oc2cccnc2)[C@H]2OCCC[C@H]21`, the Percent Effect in experiment [1] is -2.63%; in experiment [2] it was -10.5%.
The matching figures for `CC(CN1CCOCC1)NCc1nncn1C1CCCCC1` (stereo not drawn): 0.0836% and -15.5%.
The like results for `Cc1nccn1C1CCCN(C(=O)c2cc(O)nc3ccccc23)C1` (stereo not drawn) were, in that order, 1.77% and 5.42%.
Consider `CCC(O)CN1CCN(C(=O)c2cccn2Cc2ccccc2)CC1` (stereo not drawn), for which the Percent Effect was -0.0571% in experiment [1] and 16.8% in experiment [2].
As for `O=C(c1ccco1)N1C[C@@H]2OCCN(CCN3CCCC3)[C@@H]2C1`, the Percent Effect is 7.66% in experiment [1] and -2.25% in experiment [2].
With `O=C(c1ccsc1)N1CC[C@H]2C[C@@H](c3nnc(C4CC4)o3)O[C@@H]2C1`, the Percent Effect in experiment [1] was 0.51%; in experiment [2] it was -18.9%.
With `CN(Cc1nc(N)c2ccccc2n1)CC1CCCN1c1cccnn1` (stereo not drawn), the Percent Effect turned out to be 4.61% in experiment [1] and 24.7% in experiment [2].
Consider `c1ccc(C2CCN(c3cncc(-n4cccn4)n3)CC2)cc1`, for which the results for the Percent Effect in experiment [1] and in experiment [2] were -0.999% and -5.12%, respectively.
As for `Cc1cccc(C(=O)NCCCN2CCN(c3ccccc3)CC2)c1`, the results for the Percent Effect in experiment [1] and in experiment [2] were 0.86% and -54%, respectively.
The matching figures for `COC(=O)CC(c1cnn(C)c1)c1oc(C)cc(=O)c1O` (stereo not drawn): -0.166% and -13.2%.
For the compound `Cc1cc(CN2CCN(CC(O)c3ccccc3)CC2)no1` (stereo not drawn), the figures for the Percent Effect in experiment [1] and in experiment [2] were -5.08% and 3.56%, respectively.
The matching figures for `CN(Cc1ccc(F)cc1)C(=O)Cn1nc(-c2ccc(F)cc2)oc1=O`: 5.72% and -25.7%.
As to `CN(Cc1nnc2n1CCC2)C(=O)NCCc1ccc2c(c1)OCO2`, the Percent Effect in experiment [1] amounted to 10.3%; in experiment [2], 19.1%.
On to `CN(CC(N)=O)S(=O)(=O)c1ccc(F)cc1Cl`, for which the Percent Effect in experiment [1] was -2.44%; in experiment [2], -10.3%.
On to `Cc1nc(CN2C[C@@H]3CN(C(=O)c4cnccn4)C[C@@H]3C2)cs1`, for which the values for the Percent Effect in experiment [1] and in experiment [2] were -0.661% and 1.79%, respectively.
The like results for `Fc1ccc(CN2CCCC2Cn2cccn2)c2ncccc12` (stereo not drawn) were, in that order, -2.13% and -3.45%.
With `Cn1cc(CN2CCc3nc(-c4ccccn4)nc(O)c3C2)cn1`, the Percent Effect was -5.28% in experiment [1] and -24.6% in experiment [2].
For the compound `Cn1cc(-c2nc(CNCCn3cccn3)cs2)cn1`, the results for the Percent Effect in experiment [1] and in experiment [2] were -0.0111% and -121%, respectively.
The matching figures for `CCN1C[C@@H]2[C@@H](OC)CCN(S(=O)(=O)c3ccccc3F)[C@@H]2C1`: -3.02% and 0.716%.
The like results for `O=C1N(c2ccc(Br)cc2)Cc2nc(=O)[nH]n21` were, in that order, -4.79% and -34.3%.
With `Cn1nnc2c1CCN(Cc1nccs1)C2COCc1ccccc1` (stereo not drawn), the Percent Effect in experiment [1] was 2.63%; in experiment [2], -58%.
The like results for `Cc1nc(C)n(CC2CCCN(Cc3nnc(C(C)(C)C)o3)C2)n1` (stereo not drawn) were, in that order, 1.32% and 1.5%.
As for `CNCC(=O)N1CCCC(c2cccc(Nc3nc(C)cc(C)n3)n2)C1` (stereo not drawn), the results for the Percent Effect in experiment [1] and in experiment [2] were 3.29% and -1.86%, respectively.
The matching figures for `O=C(N[C@@H]1CCNC[C@H]1O)c1ccc(F)c(Cl)c1`: -0.19% and 12.3%.
Regarding `CN(CC1(O)CCCCC1)C1CCCN(Cc2noc(C3CC3)n2)C1` (stereo not drawn), the Percent Effect in experiment [1] is -2.39%; in experiment [2], 23.8%.
Regarding `Cc1cc(C(=O)N2C[C@@H]3COC[C@]3(c3nnc(C4CC4)o3)C2)on1`, the results for the Percent Effect in experiment [1] and in experiment [2] were 2.94% and -27.3%, respectively.
In the case of `O=C(NCCOc1ncc(Cl)cc1Cl)c1ccncc1F`, the Percent Effect is -3.03% in experiment [1] and 1.2% in experiment [2].
The like results for `Cc1nn(C)c(N2CCOCC2)c1CNC1CCc2ccccc2C1` (stereo not drawn) were, in that order, -2.23% and -3.73%.
In the case of `CCn1c(C)nnc1CN(C)C1CCN(Cc2nccn2C)C1` (stereo not drawn), the Percent Effect in experiment [1] is 1.34%; in experiment [2], -37.8%.
The like results for `CCCc1n[nH]c(C2CN(C(=O)CCCn3cccn3)CCO2)n1` (stereo not drawn) were, in that order, -0.947% and -21.7%.
The like results for `CCc1nc(C2CCCN2CC(=O)Nc2c(C)n[nH]c2C)no1` (stereo not drawn) were, in that order, -2.31% and 2.91%.
